This is part of a sample that, as a whole, favours compounds with a hit. Of some 79,000 tested, about 15% had one in any assay. Cut-off read from the data, not from the text of the source: active = growth inhibition above about 70%; inactive = the rest.
Experiments:
[1] = NCI Yeast Anticancer Drug Screen. Data for the rad50 strain (AID 155);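 note: 0% = growth of vehicle-only cultures of the same strain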; details: S. cerevisiae rad50 strain growth inhibition; at 50.0 µM; hits give high values
How it was run: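 Vehicle-treated cultures provide the reference for the growth inhibition reported for compound-exposed, repair-deficient yeast.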

[2] = NCI Yeast Anticancer Drug Screen. Data for the mec2-1 strain (AID 157); details: S. cerevisiae mec2-1 strain, at 50.0 µM, hits give high values
How it was run: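 Vehicle-treated cultures served as reference for growth inhibition of compound-exposed mec2-1 yeast.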

[3] = NCI Yeast Anticancer Drug Screen. Data for the sgs1 mgt1 strain (AID 161);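 note: 0% = growth of cultures given vehicle only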; details: S. cerevisiae sgs1 mgt1 strain, at 50.0 µM, hits give high values
How it was run: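 Mutant yeast exposed to compound; growth scored against vehicle-only wells.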

[4] = NCI Yeast Anticancer Drug Screen. Data for the cln2 rad14 strain (AID 165);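 note: 0% = growth equal to vehicle treated cultures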; details: S. cerevisiae cln2 rad14 strain, at 50.0 µM, hits give high values
How it was run: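 Each compound was tested on cln2 rad14 yeast. Inhibition of growth was calculated against vehicle-exposed controls.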

[5] = NCI Yeast Anticancer Drug Screen. Data for the bub3 strain (AID 167); details: S. cerevisiae bub3 mutant strain, at 50.0 µM, hits give high values
How it was run: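 Mutant yeast screening strain plus compound; vehicle-treated cultures serve as the 0% inhibition reference.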

[6] = NCI Yeast Anticancer Drug Screen. Data for the mlh1 rad18 strain (AID 175); details: S. cerevisiae mlh1 rad18 strain growth inhibition; at 50.0 µM; hits give high values
How it was run: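 Vehicle-treated cultures served as the reference for growth inhibition in a yeast strain carrying DNA damage repair alterations exposed to each compound.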

Measured: growth inhibition

COc1ccc(OC)c(CCc2cc(OC)ccc2OC)c1
inactive: [1] -7.85% | [2] -13.2% | [3] -9.95% | [4] -40.1% | [5] 13.2% | [6] -28%

[Cl][Sn]1([Cl])[CH2]CCCCCC[CH2][Sn]([Cl])([Cl])[CH2]CCCCCC[CH2]1
inactive: [1] 26.4% | [2] 6.75% | [3] 24.1% | [4] 33.8% | [5] -2.05% | [6] 18.7%

NC(c1ccccc1)C(O)c1ccc(O)cc1 (stereo not given)
inactive: [1] 19.4% | [2] 12.3% | [3] 10.1% | [4] -10.6% | [5] 1.05% | [6] -8.35%

O=C(O)c1cc(Cl)nc(Cl)c1
inactive: [1] -2.1% | [2] 22% | [3] 2.05% | [4] -26.2% | [5] 17.4% | [6] -14.8%

c1ccc(P2c3ccccc3Oc3ccccc32)cc1
inactive: [1] 36.9% | [2] 7.3% | [3] 42.2% | [4] 42.6% | [5] 32.6% | [6] 37%

O=C1NC(=O)C(O)(Cc2ccccn2)C(=O)N1
inactive: [1] 9.9% | [2] 6.45% | [3] 13.5% | [4] 13.2% | [5] -21.1% | [6] -6.65%

COC(=O)C1C(O)CC2CCC1[N+]2(C)C (stereo not given)
inactive: [1] 3.3% | [2] 5.8% | [3] 12.4% | [4] 2.05% | [5] 36.9% | [6] -6.8%

O=C(CC(=O)C(F)(F)F)c1ccco1.[Co]
inactive: [1] -16.5% | [2] -17.2% | [3] -16.5% | [4] -10.5% | [5] -7.8% | [6] 3.55%

CCOC(=O)C(CC)(CC)C(=O)OCC
inactive: [1] -18.9% | [2] -2.3% | [3] -29.6% | [4] -38% | [5] -12.4% | [6] 4%

Cc1ccc([NH-])cc1.Cc1ccc([NH-])cc1.[Cl][Pt+2][Cl]
inactive: [1] -31.7% | [2] -6.8% | [3] 3.95% | [4] -61.7% | [5] 3.55% | [6] -11.3%

CC(=O)CC(C)=O
inactive: [1] -7.2% | [2] 3.8% | [3] -3% | [4] -11.3% | [5] 1.7% | [6] 1.8%

S=C=Nc1cccc2ccccc12
inactive: [1] -13.7% | [2] -11.8% | [3] -10.1% | [4] 17.5% | [5] -6.45% | [6] -6.1%

CN(C)C1CCNCC1
inactive: [1] 19.7% | [2] 5.2% | [3] 17% | [4] 4.75% | [5] 4.6% | [6] -1.5%

Cc1cc(-c2ccccc2)cc(-c2ccccc2)[o+]1
inactive: [1] 2.3% | [2] -2.55% | [3] 2% | [4] -23% | [5] 1% | [6] 4.25%

C[C@@]12CC/C(=N\OCC(=O)O)C=C1CC[C@H]1C2CC[C@]2(C)C1CC[C@H]2O (stereo not given in full)
inactive: [1] -9.4% | [2] -2.55% | [3] -14.6% | [4] -15.8% | [5] 2.75% | [6] -14.7%

Cc1ccnc(NN=O)c1
inactive: [1] -2.35% | [2] -18.8% | [3] -6.75% | [4] -1.05% | [5] -17.1% | [6] 2.25%

CC(C)=NNC1=NC(C)(C)P(=O)(N2CCCC2C(=O)O)S1 (stereo not given)
inactive: [1] 0.8% | [2] -12.4% | [3] -0.45% | [4] -2.3% | [5] 5.25% | [6] -9.2%

O=P(NCCCl)(NCCCl)Oc1ccccc1
inactive: [1] -19.5% | [2] -0.5% | [3] -18.8% | [4] -16.1% | [5] -7.25% | [6] -13.1%

Clc1ccc([C@H]2N[C@@H]2c2ccccn2)cc1
inactive: [1] 11.2% | [2] 16.1% | [3] 13.7% | [4] -8.45% | [5] 9.15% | [6] -5.55%

CO[C@@]12[C@@H]3N[C@@H]3CN1C1=C(C(=O)C(NCCC#N)=C(C)C1=O)[C@@H]2COC(N)=O
inactive: [1] -15.8% | [2] 13.2% | [3] -13.1% | [4] 10.6% | [5] -5.3% | [6] 55.6%

Source: PubChem BioAssay (NCI)
